Test results as given in PubChem BioAssay (Tox21).
Results filed as inconclusive are left out. The source made the active and inactive calls. The call rests on the fitted dose curve.

test system: not listed separately; test: qHTS assay to identify small molecule agonists or antagonists of the thyroid stimulating hormone receptor (TSHR) signaling pathway - wild type cell line counter screen (AID 1259384); conditions: HEK293 wild type, cAMP HTRF counter-screen, active compounds read high; series mostly up to 92.4 µM; cAMP activity change: at the top concentration
Outline: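 Counter screen in untransfected Hek293: compounds (15-point titration, triplicate) plus phosphodiesterase inhibitor Ro20-1724 added after 18 h plating; 30 min RT. Intracellular cAMP via competitive d2/cryptate immunoassay, 1 h incubation.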
On the % scale 0 is the no-effect control and ±100 the full control effect.

Row | SMILES | cAMP activity change | outcome
1 | CC(C)(C)CC(C)(C)c1ccc(O)c(Cc2ccc(Cl)cc2Cl)c1 | 7.78% [at 42.5 µM] (inactive) | –
2 | Nc1nc2ccccc2n1Cc1ccc(F)cc1 | 5.43% [at 42.5 µM] (inactive) | –
3 | CCCCC(CC)COC(=O)c1ccccc1C(=O)O (stereo not given) | -1.95% (inactive) | –
4 | N/C(=N\N=C\c1ccc(Cl)cc1)N/N=C/c1ccc(Cl)cc1 | -6.79% [at 42.5 µM] (inactive) | –
5 | C[C@@H]1C[C@H]2[C@@H]3CCC4=CC(=O)C=C[C@]4(C)[C@@]3(Cl)[C@@H](O)C[C@]2(C)[C@@]1(OC(=O)c1ccco1)C(=O)CCl | 2.81% [at 42.5 µM] (inactive) | –
6 | Cc1ccc(O)c(C(C)(C)C)c1 | – | inactive
7 | CC1=NC(C)OC1C (stereo not given) | 0.102% (inactive) | –
8 | C[n+]1cc2c3c(ccc2c2ccc4cc5c(cc4c21)OCO5)OCO3 | 4.72% [at 18.9 µM] (inactive) | –
9 | CN(C)c1ccc(C2(c3ccc(N(C)C)cc3)OC(=O)c3cc(N(C)C)ccc32)cc1 | -2.32% (inactive) | –
10 | CCCC(C)c1ccccc1O (stereo not given) | -0.0314% (inactive) | –
11 | CCOC(=O)c1nc(C(Cl)(Cl)Cl)n(-c2ccc(Cl)cc2Cl)n1 | -0.251% (inactive) | –
12 | OCCN1CCN(CC/C=C2/c3ccccc3Sc3ccc(C(F)(F)F)cc32)CC1 | 4.16% [at 42.5 µM] (inactive) | –
13 | CC(C)(C)C1CCC(CC2=C(O)c3ccccc3C(=O)C2=O)CC1 (stereo not given) | -6.11% [at 42.5 µM] (inactive) | –
14 | NC(=O)CC[C@@H]1NC(=O)[C@H](Cc2ccccc2)NC(=O)[C@H](Cc2ccc(O)cc2)NC(=O)CCSSC[C@@H](C(=O)N2CCC[C@H]2C(=O)N[C@@H](CCCN=C(N)N)C(=O)NCC(N)=O)NC(=O)[C@H](CC(N)=O)NC1=O | 3.01% [at 42.5 µM] (inactive) | –
15 | O=C1C=CC(=O)N1c1ccc(Cc2ccc(N3C(=O)C=CC3=O)cc2)cc1 | -0.259% (inactive) | –
16 | O=C(OCC1CO1)C1CCCCC1C(=O)OCC1CO1 (stereo not given) | -3.92% (inactive) | –
17 | Clc1ccc(C(Cn2ccnc2)OCc2ccc(Sc3ccccc3)cc2)c(Cl)c1 (stereo not given) | -2.94% [at 42.5 µM] (inactive) | –
18 | CCN(C(=O)N(CC)c1ccccc1)c1ccccc1 | -1.75% (inactive) | –
19 | CC1(C)CCC(C)(C)c2cc(C(=O)Nc3ccc(C(=O)O)cc3)ccc21 | 5.51% (inactive) | –
20 | CN(C)CCCOC1(Cc2ccccc2)CCCCCC1 | -7.49% [at 42.5 µM] (inactive) | –
21 | COc1cccc2c1C(=O)c1c(O)c3c(c(O)c1C2=O)C[C@@](O)(C(=O)CO)C[C@@H]3O[C@H]1C[C@H](N)[C@H](O[C@@H]2CCCCO2)[C@H](C)O1 | -15.5% [at 42.5 µM] (inactive) | –
22 | CCN(C(=O)c1cc(C)cc(OC[C@H](C)Nc2ccncc2)c1)C(C)C | -0.0011% [at 42.5 µM] (inactive) | –
23 | CCCCCCCCCCCC[N+](C)(C)CCCCCCCCCCCC | 1.8% (inactive) | –
24 | CCCCN1C(=O)[C@@H]([C@H](O)C2CCCCC2)NC(=O)C12CCN(Cc1ccc(Oc3ccc(C(=O)O)cc3)cc1)CC2 | 2.52% (inactive) | –
25 | CS(=O)(=O)CCNCc1ccc(-c2ccc3ncnc(Nc4ccc(OCc5cccc(F)c5)c(Cl)c4)c3c2)o1 | -0.552% [at 42.5 µM] (inactive) | –
26 | O=C(O)c1cc(O)c2c(c1)C(=O)c1cccc(O)c1C2=O | -2.39% (inactive) | –
27 | O=CC=C(c1ccccc1)c1ccccc1 | -5.96% (inactive) | –
28 | O=C(Nc1cccc([N+](=O)[O-])c1)c1cc2ccccc2cc1O | -15.7% (inactive) | –
29 | Oc1c(Cl)cc(Cl)c2cccnc12 | -5.79% [at 42.5 µM] (inactive) | –
30 | CC(=O)S[C@@H]1CC2=CC(=O)CC[C@]2(C)[C@H]2CC[C@@]3(C)[C@@H](CC[C@@]34CCC(=O)O4)[C@H]12 | 0.223% (inactive) | –

biological target: Thyrotropin receptor (Homo sapiens) (UniProt P16473); test: qHTS assay to identify small molecule antagonists of the thyroid stimulating hormone receptor (TSHR) signaling pathway (AID 1259385); conditions: TSHR-HEK293 cAMP HTRF, TSH-stimulated antagonist mode; series mostly up to 92.4 µM; activity change, negative = inhibition: at the top concentration; further: nearly all actives have a fitted effect of over 20% in size; further: potency means the concentration at half of the fitted maximal effect
Sequence (P16473 whole entry, looked up): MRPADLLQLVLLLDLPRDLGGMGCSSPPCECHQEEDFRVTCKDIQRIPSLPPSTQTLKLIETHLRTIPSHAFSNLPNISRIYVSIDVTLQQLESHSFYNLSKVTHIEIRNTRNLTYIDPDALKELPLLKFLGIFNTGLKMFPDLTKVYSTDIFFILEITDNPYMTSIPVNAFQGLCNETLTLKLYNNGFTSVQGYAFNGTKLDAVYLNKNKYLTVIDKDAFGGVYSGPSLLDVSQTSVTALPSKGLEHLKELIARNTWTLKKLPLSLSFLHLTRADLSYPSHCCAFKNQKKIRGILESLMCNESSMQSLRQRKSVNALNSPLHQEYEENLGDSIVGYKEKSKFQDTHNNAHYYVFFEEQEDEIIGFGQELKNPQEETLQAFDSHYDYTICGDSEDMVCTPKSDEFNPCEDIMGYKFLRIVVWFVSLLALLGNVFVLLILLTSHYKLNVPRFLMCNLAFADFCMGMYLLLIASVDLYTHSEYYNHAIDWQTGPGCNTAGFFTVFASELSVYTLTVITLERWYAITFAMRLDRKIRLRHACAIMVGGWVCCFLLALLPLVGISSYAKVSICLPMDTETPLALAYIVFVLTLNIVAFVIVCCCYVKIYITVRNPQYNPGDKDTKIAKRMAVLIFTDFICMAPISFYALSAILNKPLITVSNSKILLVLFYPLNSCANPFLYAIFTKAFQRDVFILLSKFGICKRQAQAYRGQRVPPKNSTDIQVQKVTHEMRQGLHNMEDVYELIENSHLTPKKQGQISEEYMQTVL
Outline: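 Antagonist mode: compound-treated TSHR-expressing HEK293 cells were stimulated with 1.5 ng/mL TSH (final) in presence of Ro20-1724 for 30 min at RT. HTRF cAMP detection after 1 h; each compound tested at 15 concentrations, triplicate.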

Row | SMILES | activity change, negative = inhibition | Potency
31 | CC(C)(C)CC(C)(C)c1ccc(O)c(Cc2ccc(Cl)cc2Cl)c1 | -6.6% [at 42.5 µM] (inactive) | –
32 | Nc1nc2ccccc2n1Cc1ccc(F)cc1 | 1.14% [at 42.5 µM] (inactive) | –
33 | C[C@@H]1C[C@H]2[C@@H]3CCC4=CC(=O)C=C[C@]4(C)[C@@]3(Cl)[C@@H](O)C[C@]2(C)[C@@]1(OC(=O)c1ccco1)C(=O)CCl | -0.0193% [at 42.5 µM] (inactive) | –
34 | Cc1ccc(O)c(C(C)(C)C)c1 | – | inactive
35 | CC1=NC(C)OC1C (stereo not given) | 2.02% (inactive) | –
36 | CN(C)c1ccc(C2(c3ccc(N(C)C)cc3)OC(=O)c3cc(N(C)C)ccc32)cc1 | 1.07% (inactive) | –
37 | CCCC(C)c1ccccc1O (stereo not given) | -4.37% (inactive) | –
38 | CCOC(=O)c1nc(C(Cl)(Cl)Cl)n(-c2ccc(Cl)cc2Cl)n1 | -10% (inactive) | –
39 | OCCN1CCN(CC/C=C2/c3ccccc3Sc3ccc(C(F)(F)F)cc32)CC1 | -4.61% [at 42.5 µM] (inactive) | –
40 | CC(C)(C)C1CCC(CC2=C(O)c3ccccc3C(=O)C2=O)CC1 (stereo not given) | -0.431% [at 42.5 µM] (inactive) | –
41 | NC(=O)CC[C@@H]1NC(=O)[C@H](Cc2ccccc2)NC(=O)[C@H](Cc2ccc(O)cc2)NC(=O)CCSSC[C@@H](C(=O)N2CCC[C@H]2C(=O)N[C@@H](CCCN=C(N)N)C(=O)NCC(N)=O)NC(=O)[C@H](CC(N)=O)NC1=O | -0.254% [at 42.5 µM] (inactive) | –
42 | O=C1C=CC(=O)N1c1ccc(Cc2ccc(N3C(=O)C=CC3=O)cc2)cc1 | – | 48.6 µM (active)
43 | O=C(OCC1CO1)C1CCCCC1C(=O)OCC1CO1 (stereo not given) | -0.88% (inactive) | –
44 | Clc1ccc(C(Cn2ccnc2)OCc2ccc(Sc3ccccc3)cc2)c(Cl)c1 (stereo not given) | -0.53% [at 42.5 µM] (inactive) | –
45 | CCN(C(=O)N(CC)c1ccccc1)c1ccccc1 | -0.344% (inactive) | –
46 | COc1cccc2c1C(=O)c1c(O)c3c(c(O)c1C2=O)C[C@@](O)(C(=O)CO)C[C@@H]3O[C@H]1C[C@H](N)[C@H](O[C@@H]2CCCCO2)[C@H](C)O1 | 1.25% [at 42.5 µM] (inactive) | –
47 | CCN(C(=O)c1cc(C)cc(OC[C@H](C)Nc2ccncc2)c1)C(C)C | -6.97% [at 42.5 µM] (inactive) | –
48 | CCCCCCCCCCCC[N+](C)(C)CCCCCCCCCCCC | 10.5% (inactive) | –
49 | CCCCN1C(=O)[C@@H]([C@H](O)C2CCCCC2)NC(=O)C12CCN(Cc1ccc(Oc3ccc(C(=O)O)cc3)cc1)CC2 | -1.61% (inactive) | –
50 | CS(=O)(=O)CCNCc1ccc(-c2ccc3ncnc(Nc4ccc(OCc5cccc(F)c5)c(Cl)c4)c3c2)o1 | -13.2% [at 42.5 µM] (inactive) | –
51 | O=C(O)c1cc(O)c2c(c1)C(=O)c1cccc(O)c1C2=O | -0.672% (inactive) | –
52 | O=CC=C(c1ccccc1)c1ccccc1 | -3.23% (inactive) | –
53 | O=C(Nc1cccc([N+](=O)[O-])c1)c1cc2ccccc2cc1O | 1.55% (inactive) | –
54 | Oc1c(Cl)cc(Cl)c2cccnc12 | 1.44% [at 42.5 µM] (inactive) | –
55 | CC(=O)S[C@@H]1CC2=CC(=O)CC[C@]2(C)[C@H]2CC[C@@]3(C)[C@@H](CC[C@@]34CCC(=O)O4)[C@H]12 | 4.64% (inactive) | –
